This passage reports binding signal results from publication PMC7862700, “An all-to-all approach to the identification of sequence-specific readers for epigenetic DNA modifications on cytosine”.

What all share (assay): DAPPL (digital affinity profiling via proximity ligation, sequencing); 10 mM Tris-HCl pH 7.5, 50 mM NaCl, 1 mM DTT, 4% glycerol, room temperature, 30 min; GST-TFs on glutathione beads, 16-mer random dsDNA library, 0.1% formaldehyde crosslink after washing; high values mean tight binding
The target in one experiment is T1, FLI1 (Homo sapiens, UniProt Q01543 1-452).
T1 sequence: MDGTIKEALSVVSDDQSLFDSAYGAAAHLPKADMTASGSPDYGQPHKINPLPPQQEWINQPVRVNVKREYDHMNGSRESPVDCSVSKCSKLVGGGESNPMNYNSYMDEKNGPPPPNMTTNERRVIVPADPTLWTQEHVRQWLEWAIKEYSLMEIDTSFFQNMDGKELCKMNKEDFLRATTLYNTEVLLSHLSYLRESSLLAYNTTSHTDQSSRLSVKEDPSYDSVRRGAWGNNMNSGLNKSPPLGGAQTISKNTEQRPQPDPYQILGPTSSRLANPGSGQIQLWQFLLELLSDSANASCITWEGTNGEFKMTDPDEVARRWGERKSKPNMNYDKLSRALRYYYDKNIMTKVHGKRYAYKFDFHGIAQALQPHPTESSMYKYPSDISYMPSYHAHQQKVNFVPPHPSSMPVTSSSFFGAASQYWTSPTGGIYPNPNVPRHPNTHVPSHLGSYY
The conditions noted are these: protein: recombinant; tags: N-terminal GST; dsDNA, one strand shown. The procedure, abridged:
(§1)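 Beads coated with glutathione captured GST-fused human transcription factors that had been expressed in yeast, and the factors were then given DNA barcodes and pooled with a tag-only sample. The pools were incubated with 200 nmole of a random double-stranded 16-mer DNA library in Tris/NaCl/DTT/glycerol buffer for 30 min at room temperature, washed, crosslinked with 0.1% formaldehyde and proximity-ligated with BsaI/T4 ligase at 37 °C for 1 h. PCR amplification and Illumina NextSeq500 sequencing came last. Binding signal is each hexamer's read frequency for a factor divided by its frequency for the tag-only sample.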

The target of the next experiment is T2, GABPA (Homo sapiens, UniProt Q06546 1-454).
T2 sequence: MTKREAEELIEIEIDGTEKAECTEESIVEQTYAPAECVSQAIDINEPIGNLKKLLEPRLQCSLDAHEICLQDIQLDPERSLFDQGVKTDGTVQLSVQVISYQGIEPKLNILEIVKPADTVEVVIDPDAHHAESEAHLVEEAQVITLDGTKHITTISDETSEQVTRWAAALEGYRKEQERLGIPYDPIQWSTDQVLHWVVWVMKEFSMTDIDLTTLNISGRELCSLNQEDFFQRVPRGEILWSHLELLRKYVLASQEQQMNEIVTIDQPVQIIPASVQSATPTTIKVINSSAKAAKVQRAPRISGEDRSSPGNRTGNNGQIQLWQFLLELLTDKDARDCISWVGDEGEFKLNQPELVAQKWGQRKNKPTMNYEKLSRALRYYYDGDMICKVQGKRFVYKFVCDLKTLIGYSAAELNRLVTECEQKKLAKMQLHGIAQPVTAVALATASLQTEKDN
The settings on record: protein: recombinant; tags: N-terminal GST; dsDNA, one strand shown. The essentials:
as §1

Another experiment concerns the target T3, ERG (Homo sapiens, UniProt P11308 1-479).
T3 sequence: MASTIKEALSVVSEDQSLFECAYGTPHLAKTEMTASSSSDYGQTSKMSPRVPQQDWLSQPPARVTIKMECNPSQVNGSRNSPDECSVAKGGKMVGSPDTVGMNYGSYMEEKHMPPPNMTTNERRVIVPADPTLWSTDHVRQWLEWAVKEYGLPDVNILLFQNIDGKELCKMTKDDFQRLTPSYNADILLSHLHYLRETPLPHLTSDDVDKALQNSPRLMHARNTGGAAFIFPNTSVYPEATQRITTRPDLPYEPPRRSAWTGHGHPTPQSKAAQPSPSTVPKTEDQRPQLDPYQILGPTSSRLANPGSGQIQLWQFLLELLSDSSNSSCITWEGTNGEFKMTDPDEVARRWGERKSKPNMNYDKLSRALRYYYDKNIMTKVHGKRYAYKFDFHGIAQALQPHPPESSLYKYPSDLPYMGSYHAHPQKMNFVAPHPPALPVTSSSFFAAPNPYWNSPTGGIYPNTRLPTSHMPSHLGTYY
The conditions noted are these: protein: recombinant; tags: N-terminal GST; dsDNA, one strand shown. The procedure, abridged:
as §1

The next experiment has as its target SPI1 (Homo sapiens, UniProt P17947 1-270). The settings on record: protein: recombinant; tags: N-terminal GST; dsDNA, one strand shown. The essentials:
as §1

A further experiment has as its target SPIB (Homo sapiens, UniProt Q01892 1-262). The settings on record: protein: recombinant; tags: N-terminal GST; dsDNA, one strand shown. The procedure, abridged: as §1
In a further experiment the target is T4, ELK3 (Homo sapiens, UniProt P41970 1-407).
T4 sequence: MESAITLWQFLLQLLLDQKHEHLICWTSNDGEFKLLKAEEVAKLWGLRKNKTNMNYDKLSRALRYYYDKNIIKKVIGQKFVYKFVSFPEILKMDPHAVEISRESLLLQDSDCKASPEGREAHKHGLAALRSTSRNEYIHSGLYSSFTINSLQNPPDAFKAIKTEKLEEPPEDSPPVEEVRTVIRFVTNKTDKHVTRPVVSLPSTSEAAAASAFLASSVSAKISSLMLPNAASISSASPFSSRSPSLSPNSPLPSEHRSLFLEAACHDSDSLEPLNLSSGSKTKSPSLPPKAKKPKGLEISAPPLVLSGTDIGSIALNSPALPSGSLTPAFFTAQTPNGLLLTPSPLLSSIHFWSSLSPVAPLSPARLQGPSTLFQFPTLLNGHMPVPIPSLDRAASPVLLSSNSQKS
The conditions noted are these: protein: recombinant; tags: N-terminal GST; dsDNA, one strand shown. The essentials: as §1

The target in another experiment is ETV5 (Homo sapiens, UniProt P41161 1-510). The settings on record: protein: recombinant; tags: N-terminal GST; dsDNA, one strand shown. The procedure, abridged:
as §1

The target in the next experiment is HSF1 (Homo sapiens, UniProt Q00613 1-529). The conditions noted are these: protein: recombinant; tags: N-terminal GST; chain copies: 3; dsDNA, one strand shown. The essentials: as §1
Sequence of HSF1 (Q00613 whole entry): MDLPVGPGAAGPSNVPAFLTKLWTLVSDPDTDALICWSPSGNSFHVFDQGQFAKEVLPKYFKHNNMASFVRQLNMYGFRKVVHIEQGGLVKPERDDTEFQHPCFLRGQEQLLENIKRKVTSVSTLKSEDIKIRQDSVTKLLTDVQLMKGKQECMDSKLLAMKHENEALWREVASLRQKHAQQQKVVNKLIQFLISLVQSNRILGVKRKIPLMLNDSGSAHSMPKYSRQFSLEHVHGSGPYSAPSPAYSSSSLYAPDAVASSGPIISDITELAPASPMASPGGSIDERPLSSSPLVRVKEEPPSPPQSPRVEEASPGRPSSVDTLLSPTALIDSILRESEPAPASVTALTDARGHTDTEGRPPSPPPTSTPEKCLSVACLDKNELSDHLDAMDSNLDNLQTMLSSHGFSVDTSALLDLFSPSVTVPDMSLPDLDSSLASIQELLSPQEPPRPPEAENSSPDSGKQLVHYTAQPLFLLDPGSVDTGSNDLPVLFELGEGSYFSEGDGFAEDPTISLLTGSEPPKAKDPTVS
The next experiment deals with T5, SPIC (Homo sapiens, UniProt Q8N5J4 1-248).
T5 sequence: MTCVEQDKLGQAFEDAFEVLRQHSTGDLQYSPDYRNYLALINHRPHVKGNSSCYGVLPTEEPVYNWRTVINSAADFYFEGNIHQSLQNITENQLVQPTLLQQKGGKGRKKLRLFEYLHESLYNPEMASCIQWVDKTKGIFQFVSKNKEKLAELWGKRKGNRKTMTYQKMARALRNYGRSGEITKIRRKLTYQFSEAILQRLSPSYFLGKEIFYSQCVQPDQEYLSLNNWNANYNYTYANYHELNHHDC
The conditions noted are these: protein: recombinant; tags: N-terminal GST; dsDNA, one strand shown. The procedure, abridged: as §1

In the next experiment the target is ELF4 (Homo sapiens, UniProt Q99607 1-663). The settings on record: protein: recombinant; tags: N-terminal GST; dsDNA, one strand shown. The essentials:
as §1

The target in another experiment is T6, ELK4 (Homo sapiens, UniProt P28324-2 1-405).
T6 sequence: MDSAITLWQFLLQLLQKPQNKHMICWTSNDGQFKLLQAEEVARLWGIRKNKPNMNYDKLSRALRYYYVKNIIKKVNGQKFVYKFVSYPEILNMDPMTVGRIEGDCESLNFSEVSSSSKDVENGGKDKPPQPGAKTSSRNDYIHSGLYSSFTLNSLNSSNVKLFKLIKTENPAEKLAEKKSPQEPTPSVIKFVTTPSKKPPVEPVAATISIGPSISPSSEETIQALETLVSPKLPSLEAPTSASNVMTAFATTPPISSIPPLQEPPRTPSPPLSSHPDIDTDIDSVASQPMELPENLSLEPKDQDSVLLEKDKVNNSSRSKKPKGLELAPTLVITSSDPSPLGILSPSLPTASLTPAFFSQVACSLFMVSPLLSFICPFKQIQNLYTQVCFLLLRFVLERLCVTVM
The conditions noted are these: protein: recombinant; tags: N-terminal GST; dsDNA, one strand shown. The procedure, abridged:
as §1

For a further experiment, the target named is T7, ETV2 (Homo sapiens, UniProt O00321 1-342).
T7 sequence: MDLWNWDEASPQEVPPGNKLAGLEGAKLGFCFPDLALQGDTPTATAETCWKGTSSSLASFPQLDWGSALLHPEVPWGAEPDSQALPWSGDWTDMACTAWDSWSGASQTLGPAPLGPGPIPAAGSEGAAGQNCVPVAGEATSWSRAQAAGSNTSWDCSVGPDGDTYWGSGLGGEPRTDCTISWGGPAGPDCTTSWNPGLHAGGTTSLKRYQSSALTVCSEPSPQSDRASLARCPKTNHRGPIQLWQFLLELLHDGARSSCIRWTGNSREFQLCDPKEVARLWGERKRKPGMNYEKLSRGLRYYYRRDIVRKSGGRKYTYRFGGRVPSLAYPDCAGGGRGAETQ
The settings on record: protein: recombinant; tags: N-terminal GST; dsDNA, one strand shown. The essentials:
as §1

For a further experiment, the target named is T8, ELF3 (Homo sapiens, UniProt P78545 1-371).
T8 sequence: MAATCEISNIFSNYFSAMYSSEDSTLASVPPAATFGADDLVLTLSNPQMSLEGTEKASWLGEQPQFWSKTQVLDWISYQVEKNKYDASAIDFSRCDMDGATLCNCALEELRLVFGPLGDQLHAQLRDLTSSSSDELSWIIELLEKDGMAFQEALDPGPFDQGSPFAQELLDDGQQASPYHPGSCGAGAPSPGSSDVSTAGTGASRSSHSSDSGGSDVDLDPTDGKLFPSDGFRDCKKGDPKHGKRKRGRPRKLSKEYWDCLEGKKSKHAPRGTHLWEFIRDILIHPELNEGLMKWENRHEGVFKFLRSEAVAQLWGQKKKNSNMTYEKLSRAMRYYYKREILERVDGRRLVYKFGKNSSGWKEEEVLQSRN
The settings on record: protein: recombinant; tags: N-terminal GST; dsDNA, one strand shown. The procedure, abridged: as §1

In a further experiment the target is CRX (Homo sapiens, UniProt O43186 1-299). The settings on record: protein: recombinant; tags: N-terminal GST; dsDNA, one strand shown. The essentials: as §1
Sequence of CRX (O43186 whole entry): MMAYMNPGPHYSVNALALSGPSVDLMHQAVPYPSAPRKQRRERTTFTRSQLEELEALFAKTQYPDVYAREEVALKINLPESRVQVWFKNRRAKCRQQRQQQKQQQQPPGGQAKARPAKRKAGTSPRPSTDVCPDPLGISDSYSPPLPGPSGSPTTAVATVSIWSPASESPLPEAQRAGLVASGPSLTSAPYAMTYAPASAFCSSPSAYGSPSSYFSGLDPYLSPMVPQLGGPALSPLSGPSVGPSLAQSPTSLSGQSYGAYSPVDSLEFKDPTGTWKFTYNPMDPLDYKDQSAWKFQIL
A further experiment has as its target ELF1 (Homo sapiens, UniProt P32519 1-619). The conditions noted are these: protein: recombinant; tags: N-terminal GST; dsDNA, one strand shown. The procedure, abridged: as §1
In the next experiment the target is T9, EHF (Homo sapiens, UniProt Q9NZC4 1-300).
T9 sequence: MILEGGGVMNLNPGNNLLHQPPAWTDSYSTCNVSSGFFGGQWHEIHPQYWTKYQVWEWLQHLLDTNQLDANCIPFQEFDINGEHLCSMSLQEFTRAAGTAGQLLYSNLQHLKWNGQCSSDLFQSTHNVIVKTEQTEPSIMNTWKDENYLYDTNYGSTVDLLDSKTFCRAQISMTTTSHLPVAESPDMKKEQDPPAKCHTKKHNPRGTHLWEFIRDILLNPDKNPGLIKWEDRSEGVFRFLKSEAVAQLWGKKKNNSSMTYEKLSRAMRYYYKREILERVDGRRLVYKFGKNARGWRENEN
The settings on record: protein: recombinant; tags: N-terminal GST; dsDNA, one strand shown. The procedure, abridged: as §1

The target of another experiment is T10, FEV (Homo sapiens, UniProt Q99581 1-238).
T10 sequence: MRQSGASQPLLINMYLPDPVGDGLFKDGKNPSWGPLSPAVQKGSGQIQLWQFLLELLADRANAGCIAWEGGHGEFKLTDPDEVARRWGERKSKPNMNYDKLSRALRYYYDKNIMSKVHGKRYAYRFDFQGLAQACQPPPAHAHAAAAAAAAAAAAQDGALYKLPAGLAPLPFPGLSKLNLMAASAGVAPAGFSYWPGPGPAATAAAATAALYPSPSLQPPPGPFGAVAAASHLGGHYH
The settings on record: protein: recombinant; tags: N-terminal GST; dsDNA, one strand shown. The essentials:
as §1

The next experiment concerns the target ETV1 (Homo sapiens, UniProt P50549 1-477). The settings on record: protein: recombinant; tags: N-terminal GST; dsDNA, one strand shown. The procedure, abridged:
as §1

Sequence of SPIB (Q01892 whole entry): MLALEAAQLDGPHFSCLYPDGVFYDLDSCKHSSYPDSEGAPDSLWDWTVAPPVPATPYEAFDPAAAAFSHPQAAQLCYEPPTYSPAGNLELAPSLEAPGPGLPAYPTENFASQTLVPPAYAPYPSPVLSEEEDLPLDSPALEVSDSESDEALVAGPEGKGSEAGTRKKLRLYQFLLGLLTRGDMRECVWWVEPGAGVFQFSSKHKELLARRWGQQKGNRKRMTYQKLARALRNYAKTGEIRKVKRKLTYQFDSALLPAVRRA
Sequence of ELF4 (Q99607 whole entry): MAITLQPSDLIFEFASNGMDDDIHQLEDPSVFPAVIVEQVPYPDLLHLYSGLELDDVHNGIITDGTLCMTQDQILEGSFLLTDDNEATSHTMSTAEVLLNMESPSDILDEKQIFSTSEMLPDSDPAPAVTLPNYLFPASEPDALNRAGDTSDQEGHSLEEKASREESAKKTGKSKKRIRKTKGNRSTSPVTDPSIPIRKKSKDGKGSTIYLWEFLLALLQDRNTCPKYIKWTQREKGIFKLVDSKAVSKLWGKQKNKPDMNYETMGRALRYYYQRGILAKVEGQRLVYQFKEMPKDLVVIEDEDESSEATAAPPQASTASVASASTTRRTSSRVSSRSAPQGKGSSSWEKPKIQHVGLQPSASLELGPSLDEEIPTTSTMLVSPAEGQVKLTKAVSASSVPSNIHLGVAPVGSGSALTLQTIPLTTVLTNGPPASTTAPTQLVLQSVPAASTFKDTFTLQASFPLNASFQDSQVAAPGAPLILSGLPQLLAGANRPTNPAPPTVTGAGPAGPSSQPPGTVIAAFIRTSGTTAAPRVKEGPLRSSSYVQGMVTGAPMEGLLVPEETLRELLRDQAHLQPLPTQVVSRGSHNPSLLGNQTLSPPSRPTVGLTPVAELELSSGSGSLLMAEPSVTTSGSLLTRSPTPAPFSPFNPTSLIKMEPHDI
Sequence of ETV5 (P41161 whole entry): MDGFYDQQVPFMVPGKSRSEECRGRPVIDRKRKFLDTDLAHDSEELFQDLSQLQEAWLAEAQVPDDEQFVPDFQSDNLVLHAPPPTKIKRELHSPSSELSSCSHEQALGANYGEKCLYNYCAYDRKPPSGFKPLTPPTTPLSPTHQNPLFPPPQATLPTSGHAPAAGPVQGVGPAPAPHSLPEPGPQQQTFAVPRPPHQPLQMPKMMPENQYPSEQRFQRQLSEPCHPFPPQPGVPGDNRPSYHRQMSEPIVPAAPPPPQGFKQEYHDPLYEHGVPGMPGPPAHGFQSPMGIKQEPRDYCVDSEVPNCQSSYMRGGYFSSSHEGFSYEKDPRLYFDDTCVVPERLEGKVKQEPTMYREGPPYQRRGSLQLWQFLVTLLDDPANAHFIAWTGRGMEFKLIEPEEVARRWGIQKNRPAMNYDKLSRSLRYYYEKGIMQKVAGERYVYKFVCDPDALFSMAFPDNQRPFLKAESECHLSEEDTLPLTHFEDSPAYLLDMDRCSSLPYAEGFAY
Sequence of ETV1 (P50549 whole entry): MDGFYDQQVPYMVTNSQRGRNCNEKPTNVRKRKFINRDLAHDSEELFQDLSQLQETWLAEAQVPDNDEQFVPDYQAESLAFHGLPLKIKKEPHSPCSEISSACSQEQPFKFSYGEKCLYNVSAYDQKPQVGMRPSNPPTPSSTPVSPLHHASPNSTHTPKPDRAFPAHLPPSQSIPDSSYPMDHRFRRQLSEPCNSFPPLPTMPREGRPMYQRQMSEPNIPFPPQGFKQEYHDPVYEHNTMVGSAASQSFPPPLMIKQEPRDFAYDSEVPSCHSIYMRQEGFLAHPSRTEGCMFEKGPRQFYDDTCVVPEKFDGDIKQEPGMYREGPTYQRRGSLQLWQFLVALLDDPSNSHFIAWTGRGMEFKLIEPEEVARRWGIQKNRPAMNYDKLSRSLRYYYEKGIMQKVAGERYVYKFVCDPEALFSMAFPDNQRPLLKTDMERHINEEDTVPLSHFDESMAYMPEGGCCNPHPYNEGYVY
Sequence of ELF1 (P32519 whole entry): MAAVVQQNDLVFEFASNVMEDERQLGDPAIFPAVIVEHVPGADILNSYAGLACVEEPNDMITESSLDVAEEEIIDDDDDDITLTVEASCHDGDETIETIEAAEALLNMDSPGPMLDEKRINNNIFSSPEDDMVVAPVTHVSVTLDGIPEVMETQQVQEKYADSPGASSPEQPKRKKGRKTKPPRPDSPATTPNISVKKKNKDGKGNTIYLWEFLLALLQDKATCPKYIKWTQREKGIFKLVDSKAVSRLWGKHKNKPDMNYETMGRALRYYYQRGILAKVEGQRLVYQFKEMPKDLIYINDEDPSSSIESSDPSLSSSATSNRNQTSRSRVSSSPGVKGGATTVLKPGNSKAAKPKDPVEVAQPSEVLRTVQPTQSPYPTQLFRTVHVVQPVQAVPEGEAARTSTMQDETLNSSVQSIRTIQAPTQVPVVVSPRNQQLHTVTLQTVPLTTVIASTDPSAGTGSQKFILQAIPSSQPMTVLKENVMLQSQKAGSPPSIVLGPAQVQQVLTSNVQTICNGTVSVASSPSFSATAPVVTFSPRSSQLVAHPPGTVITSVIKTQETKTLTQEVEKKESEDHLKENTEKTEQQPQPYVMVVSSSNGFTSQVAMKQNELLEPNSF

As for GTTAAA, the binding signal in the experiment with FLI1 was 1.03 fold enrichment (6-mer frequency, TF over GST control); with GABPA it was 1.01 fold enrichment (6-mer frequency, TF over GST control); with ERG it was 1.03 fold enrichment (6-mer frequency, TF over GST control); with SPI1, 1.08 fold enrichment (6-mer frequency, TF over GST control); with SPIB, 1.07 fold enrichment (6-mer frequency, TF over GST control); in the experiment with ELK3, 1.01 fold enrichment (6-mer frequency, TF over GST control). Also, the binding signal is 1.02 fold enrichment (6-mer frequency, TF over GST control) with ETV5; 1.01 fold enrichment (6-mer frequency, TF over GST control) with HSF1; 1.17 fold enrichment (6-mer frequency, TF over GST control) in the experiment with SPIC; 1.07 fold enrichment (6-mer frequency, TF over GST control) in the experiment with ELF4; 1.04 fold enrichment (6-mer frequency, TF over GST control) with ELK4; 1.11 fold enrichment (6-mer frequency, TF over GST control) with ETV2. For the same sequence, the binding signal with ELF3 was 1.29 fold enrichment (6-mer frequency, TF over GST control); with CRX, 1.27 fold enrichment (6-mer frequency, TF over GST control).

In the case of TCATTA, the binding signal with FLI1 was 1.12 fold enrichment (6-mer frequency, TF over GST control); with GABPA it was 1.07 fold enrichment (6-mer frequency, TF over GST control); in the experiment with ERG, 1.06 fold enrichment (6-mer frequency, TF over GST control); with ELF1 it was 1.16 fold enrichment (6-mer frequency, TF over GST control); in the experiment with EHF, 1.09 fold enrichment (6-mer frequency, TF over GST control); with SPI1 it was 1.12 fold enrichment (6-mer frequency, TF over GST control). The binding signal in the experiment with SPIB is 1.16 fold enrichment (6-mer frequency, TF over GST control); with FEV it was 1.11 fold enrichment (6-mer frequency, TF over GST control); in the experiment with ETV5, 1.11 fold enrichment (6-mer frequency, TF over GST control); in the experiment with HSF1 it was 1.18 fold enrichment (6-mer frequency, TF over GST control); with SPIC it was 1.24 fold enrichment (6-mer frequency, TF over GST control); with ELF4, 1.15 fold enrichment (6-mer frequency, TF over GST control). Also, the binding signal with ELK4 is 1.16 fold enrichment (6-mer frequency, TF over GST control); in the experiment with ETV2, 1.08 fold enrichment (6-mer frequency, TF over GST control); in the experiment with ELF3, 1.07 fold enrichment (6-mer frequency, TF over GST control); with CRX, 1.62 fold enrichment (6-mer frequency, TF over GST control); with ETV1, 1.08 fold enrichment (6-mer frequency, TF over GST control).
